Where a name gives a salt, the structure may show the parent alone.
These compounds were tested on Saccharomyces cerevisiae BY4741 SeMeCo community (assay: z-score of subpopulation abundance vs DMSO median, subpopulation auxotrophic for LM; higher = larger share of this subpopulation than in DMSO controls). Conditions: 10 µM; 24 h; SM minimal medium; subpopulation (auxotrophy): LM.
Protocol: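 Fluorescent four-plasmid SeMeCo (self-establishing metabolically cooperating S. cerevisiae BY4741 community; plasmids pH-mRuby2, pL-mWasabi, pU-eCFP, pM-TagRFP657) was grown 24 h in minimal SM medium with each Selleck FDA-approved drug at 10 µM in 384-well plates. Cells were fixed and imaged by high-content confocal microscopy. For each auxotrophic subpopulation (and the prototroph), a z-score gives the deviation from the DMSO vehicle-control population median.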

Compound	z-score of subpopulation abundance
CC1=C(C(=O)O)N2C(=O)[C@@H](NC(=O)[C@H](N)c3ccc(O)cc3)[C@H]2SC1 [Cefadroxil hydrate]	-0.09
Cn1cc(C(=O)[C@@H]2CCc3[nH]cnc3C2)c2ccccc21 [Ramosetron Hydrochloride]	0.12
COc1ccnc(C[S+]([O-])c2nc3cc(OC(F)F)ccc3[nH]2)c1OC (stereo not given) [Pantoprazole]	0.04
C#C[C@]1(O)CC[C@H]2[C@@H]3CCC4=Cc5oncc5C[C@]4(C)[C@H]3CC[C@@]21C [Danazol]	0.04
Clc1ccc(C(Cn2ccnc2)OCc2ccc(Sc3ccccc3)cc2)c(Cl)c1 (stereo not given) [Fenticonazole Nitrate]	-5.38
COc1cccc(-c2c(C)n(Cc3c(F)cccc3C(F)(F)F)c(=O)n(C[C@H](NCCCC(=O)O)c3ccccc3)c2=O)c1F [Elagolix Sodium]	-0.38
N[C@H]1CONC1=O [L-Cycloserine]	1.19
COc1cc2c(cc1OC)C(=O)C(CC1CCN(Cc3ccccc3)CC1)C2 (stereo not given) [Donepezil HCl]	-0.26
Cc1cccc(Nc2ccccc2C(=O)O)c1C [Mefenamic Acid]	0.12
COc1ccnc(C[S+]([O-])c2nc3cc(OC(F)F)ccc3[nH]2)c1OC (stereo not given) [Pantoprazole sodium]	0
O=C(NCCO[N+](=O)[O-])c1cccnc1 [Nicorandil]	-0.01
C/C=C1\[C@H]2C=C(C)C[C@]1(N)c1ccc(=O)[nH]c1C2 [(-)-Huperzine A (HupA)]	-0.7
CC1(C)S[C@@H]2[C@H](NC(=O)[C@H](N)c3ccc(O)cc3)C(=O)N2[C@H]1C(=O)O [Amoxicillin]	-0.13
O=C1OCCN1/N=C/c1ccc([N+](=O)[O-])o1 [Furazolidone]	1.07
Cc1cc(-c2ccc(/N=N/c3ccc4c(S(=O)(=O)O)cc(S(=O)(=O)O)c(N)c4c3O)c(C)c2)ccc1/N=N/c1ccc2c(S(=O)(=O)O)cc(S(=O)(=O)O)c(N)c2c1O [Evans Blue]	-5.69
O=C(O)CCC(=O)Nc1ccc(S(=O)(=O)Nc2nccs2)cc1 [Succinylsulfathiazole]	-0.35
CC(C)C(=O)Oc1ccc(CO)cc1[C@H](CCN(C(C)C)C(C)C)c1ccccc1 [Fesoterodine Fumarate]	-0.9
Nc1nc2[nH]cc(CCc3ccc(C(=O)N[C@@H](CCC(=O)O)C(=O)O)cc3)c2c(=O)[nH]1 [Pemetrexed]	-3.17
COc1ccccc1N1CCN(CCCNc2cc(=O)n(C)c(=O)n2C)CC1 [Urapidil HCl]	-0.25
CN(C)[C@@H](CCOc1cccc2ccccc12)c1ccccc1 [Dapoxetine HCl]	0.47

Compound	z-score of subpopulation abundance
N#Cc1ccc2[nH]cc(CCCCN3CCN(c4ccc5oc(C(N)=O)cc5c4)CC3)c2c1 [Vilazodone]	0.35
Nc1nc(/C(=C/CC(=O)O)C(=O)N[C@@H]2C(=O)N3C(C(=O)O)=CCS[C@H]23)cs1 [Ceftibuten dihydrate]	0.1
CO[C@@]1(NC(=O)CSC[C@@H](N)C(=O)O)C(=O)N2C(C(=O)O)=C(CSc3nnnn3C)CS[C@@H]21 [Cefminox Sodium]	-0.15
CC(C)COCC(CN(Cc1ccccc1)c1ccccc1)N1CCCC1 (stereo not given) [Bepridil hydrochloride]	-0.16
CCn1cc(C(=O)O)c(=O)c2cc(F)c(N3CCNC(C)C3)c(F)c21 (stereo not given) [Lomefloxacin HCl]	1.35
Oc1c(I)cc(I)c2cccnc12 [Diiodohydroxyquinoline]	0.38
CC1(C)S[C@@H]2[C@H](NC(=O)[C@H](N)c3ccc(O)cc3)C(=O)N2[C@H]1C(=O)O [Amoxicillin trihydrate]	0.15
Oc1c(Cl)cc(Cl)cc1Sc1cc(Cl)cc(Cl)c1O [Bithionol]	-1.62
CN1C2CCC1CC(OC(=O)C(O)c1ccccc1)C2 (stereo not given) [Homatropine Bromide]	-0.11
Nc1ccc(S(=O)(=O)Nc2ccnn2-c2ccccc2)cc1 [Sulfaphenazole]	-0.2
Cc1c[nH]c(=O)[nH]c1=O [Thymine]	-0.22
CCOC(=O)OC(C)OC1=C(C(=O)Nc2ccccn2)N(C)S(=O)(=O)c2ccccc21 (stereo not given) [Ampiroxicam]	0.15
COC1C(O)CC(=O)OC(C)CC=CC=CC(OC2CCC(N(C)C)C(C)O2)C(C)CC(CC=O)C1OC1OC(C)C(OC2CC(C)(O)C(O)C(C)O2)C(N(C)C)C1O (stereo not given) [Spiramycin]	-0.48
N=C(N)NC(=N)N1CCOCC1 [Moroxydine HCl]	0.58
O=C1CN(/N=C/c2ccc([N+](=O)[O-])o2)C(=O)N1 [Nitrofurantoin]	-0.69
Cc1cc(O)c(C(=O)N[C@@H](C(=O)N[C@@H]2C(=O)N3C(C(=O)O)=C(CSc4nnnn4C)CS[C@H]23)c2ccc(O)cc2)cn1 [Cefpiramide sodium]	-0.42
CO/N=C(\C(=O)N[C@@H]1C(=O)N2C(C(=O)[O-])=C(C[N+]3(C)CCCC3)CS[C@H]12)c1csc(N)n1 [Cefepime Dihydrochloride Monohydrate]	0.72
C#C[C@]1(O)CC[C@H]2[C@@H]3CCC4=CCCC[C@@H]4[C@H]3CC[C@@]21C [Lynestrenol]	-0.94
CC(NCCC(c1ccccc1)c1ccccc1)c1ccccc1 (stereo not given) [Fendiline hydrochloride]	-0.45
O=C(CCCN1CC=C(n2c(=O)[nH]c3ccccc32)CC1)c1ccc(F)cc1 [Droperidol]	0.69

Reference: the supplement of paper PMC8975748
